# Reference: PubChem BioAssay AID651635 (National Center for Advancing Translational Sciences (NCATS), 2013)
# Screen size: about 400,000 compounds; about 1,900 (0.47%) were called active. About 14% were inconclusive and are not listed. Shown is part of a subset that was picked to be rich in actives. Unmarked numbers belong to inactive results. The call rests on the fitted dose curve; in most records, active means well fitted cell-killing curve with a large enough effect; inconclusive means small, poorly fitted or top-dose-only effect, or effect the other way; inactive means no such curve, though single readings can be large or run the other way.
# Test: Viability Counterscreen for Primary qHTS for Inhibitors of ATXN expression; further: nearly all actives have a fitted effect of over 40% in size
# Settings: S2 cells (HEK-293 line with an ATXN2-luciferase reporter) viability, CellTiter-Fluor protease fluorescence, 24 h; series mostly up to 56.7 µM; activity change, negative = cytotoxicity: at the top concentration
# Potency means the concentration at half of the fitted maximal effect.
SMILES,"activity change, negative = cytotoxicity",Potency
CCCS(=O)(=O)NCc1c(C)ncc2c1CCN(C(=O)c1ccc(F)c(F)c1)C2,-6.2%,
CC[n+]1cc(C)ccc1/C=C/c1ccc(N(C)C)cc1,,25.1 µM (active)
O=C(NCC1Cc2cc(F)cc(-c3cnccn3)c2O1)C1COc2ccccc2O1 (stereo unspecified),-9.12%,
CC1(C(=O)NCC2CCOCC2)Cc2c(-c3cccc(C(N)=O)c3)ccnc2O1 (stereo unspecified),-23.9%,
O=C(Nc1ccncc1)c1ccccc1[N+](=O)[O-],-7.59%,
CC(=O)Nc1ccc(-c2cn3cccnc3n2)cc1,-17.5%,
CCN1CCN(Cc2c(O)ccc3oc(C)c(C(=O)Nc4ccc(C)cc4C)c23)CC1,-3.39%,
Cc1ccc2nc(NC(=O)c3nc(SCc4ccccc4F)ncc3Cl)sc2c1,-29.2%,
COc1cc(C(=O)N2CCC(c3ccncc3)CC2)cc(OC)c1OC,-4.24%,
CCN(CC)CCOC(=O)c1ccc(NC(=O)CNC(=O)c2ccccc2)cc1,-6.36%,
CCOC(=O)[C@]12CCCC=C1N(Cc1ccc3c(c1)OCO3)C(=O)[C@H](CC(=O)NCc1cccs1)C2,-20.6%,
COc1ccc(NC(=O)C2(C)Cc3c(-c4cccc(NC(C)=O)c4)ccnc3O2)cc1OC (stereo unspecified),-26.5%,
Cn1c(=O)[nH]c(=O)c2c1nc(N1CCN(CCO)CC1)n2CCSc1nc2ccccc2s1,12.4%,
COC(=O)c1nn(-c2cccc(Cl)c2)ccc1=O,5.56%,
CC(=O)Oc1ccccc1C(=O)Nc1ncc([N+](=O)[O-])s1,,39.8 µM (active)
FC(F)(F)c1cccc(-c2cn[nH]c2C2CCCN(Cc3cccn3-c3ccccn3)C2)c1 (stereo unspecified),-20.2%,
O=C(OCCN1CCOCC1)c1cccnc1Nc1cccc(C(F)(F)F)c1,-5.42%,
CCS(=O)(=O)Nc1cc(C(=O)N2C[C@@H](C)O[C@@H](C)C2)c2c(c1)nc(-c1ccccc1)n2C,-11.8%,
CO/N=C(\C(=O)N[C@@H]1C(=O)N2C(C(=O)O)=C(C[N+]3(C)CCCC3)CS[C@H]12)c1csc(N)n1,-14.3% [at 25.4 µM],
CCOC(=O)Cc1cccc(-c2cc(CCCCCCc3ccc(O[C@H]4O[C@H](COC(C)=O)[C@@H](OC(C)=O)[C@H](OC(C)=O)[C@@H]4OC(C)=O)c(-c4cccc(CC(=O)OCC)c4)c3)ccc2O[C@H]2O[C@H](COC(C)=O)[C@@H](OC(C)=O)[C@H](OC(C)=O)[C@@H]2OC(C)=O)c1,-7%,
O=C1NC(CC(=O)N2CCC(n3c(C4CCC4)nc4cccnc43)CC2)c2ccccc21 (stereo unspecified),-16%,
CC(=O)Nc1ccc(-c2csc(NC(=O)Nc3ccccc3)n2)cc1,,15 µM (active)
O=C(CSC1=NCCS1)Nc1nc(-c2ccccc2)cs1,-18.4%,

SMILES,"activity change, negative = cytotoxicity",Potency
CC[C@H](C)CCCCC(=O)N[C@@H](CCN)C(=O)N[C@H](C(=O)N[C@@H](CCN)C(=O)N[C@H]1CCNC(=O)[C@H]([C@@H](C)O)NC(=O)[C@H](CCN)NC(=O)[C@H](CCN)NC(=O)[C@H](CC(C)C)NC(=O)[C@@H](CC(C)C)NC(=O)[C@H](CCN)NC1=O)[C@@H](C)O,-1.3%,
C#Cc1ccc(NC(=O)C2(C)CCN2C(=O)Cc2ccc(-c3ccccc3)cc2)cc1 (stereo unspecified),-21.5%,
O=C(NC1=CC(=O)c2ccccc2C1=O)c1ccccc1,,7.08 µM (active)
Cc1cc2ncn(CCCCOc3ccccc3)c2cc1C,,inactive
CC(Oc1ccccc1)C(=O)N[C@@H]1C(=O)N2[C@@H]1SC(C)(C)[C@@H]2C(=O)O (stereo partly specified),-12.4% [at 25.4 µM],
CC(OC(=O)c1cccc(S(=O)(=O)N2CCOCC2)c1)C(=O)NCC1CCCCC1 (stereo unspecified),-31.2%,
O=C(CCN1Cc2ccccc2OC(c2ccccc2)C1)N[C@@H]1CS(=O)(=O)C[C@H]1O (stereo partly specified),-3.77%,
C[C@@H]1CCC[C@H](C)N1CCCC(O)(c1ccccc1)c1ccccn1 (stereo partly specified),-7.16%,
CCCCC[C@H](C)N1C[C@@H](COCc2ccccc2)Oc2cc(N3CC[C@@H](N(C)C)C3)ccc2S1(=O)=O,,25.1 µM (active)
CN(C)CCNC(=O)c1ccc(-c2cn3c(-c4ccc(Oc5ccccc5)cc4)cnc3cn2)cc1,3.68%,
CO[C@]1(NC(=O)CSC(F)F)C(=O)N2C(C(=O)O)=C(CSc3nnnn3CCO)CO[C@H]21,9.74%,
CCCCN1CC(COCc2ccccc2)OCCS1(=O)=O (stereo unspecified),-18.3%,
CCc1nc2c(OCCc3cccc(OC)c3)cccn2c1N(C)C(=O)c1ccc(C)cc1,-21.3%,
CCOC(=O)[C@]12CCC=C1N(CCC1=CCCCC1)C(=O)[C@H](CC(=O)NCc1ccc(C)o1)C2,-38%,
COc1cc(C(=O)OC(C)C(=O)NCC2CCCCC2)cc(NC(=O)c2ccco2)c1OC (stereo unspecified),,31.6 µM (active)
CCc1nc2c(OCCOc3ccccc3)cccn2c1N(C=O)Cc1ccc(OC)cc1,-32%,
Cc1csc(NC(=O)Nc2ccccc2[N+](=O)[O-])n1,-25.1%,
COc1ccc2nc(-c3ccccn3)ccc2c1,-31.3%,
CC[C@]1(O)C[C@@H]2CN(CCc3c([nH]c4ccccc34)[C@@](C(=O)OC)(c3cc4c(cc3OC)N(C)[C@H]3[C@@](O)(C(=O)OC)[C@H](OC(C)=O)[C@]5(CC)C=CCN6CC[C@]43[C@@H]65)C2)C1,,1 µM (active)
CC(C)(C)S(=O)N1Cc2cc(C(=O)NCCCN3CCOCC3)nc(-c3cccc(-c4cc5ccccc5o4)c3)c2[C@H]1CCO (stereo partly specified),-37.5%,
COc1ccc(NC(=O)C/C(C)=N/NC(=O)c2cnccn2)cc1Cl,-13.5%,
Cc1oc2ccc(O)c(CN3CCOCC3)c2c1C(=O)Nc1cccc(Cl)c1C,-18.9%,
CCC(C(=O)OCCN(CC)CC)c1ccccc1 (stereo unspecified),,inactive

SMILES,"activity change, negative = cytotoxicity",Potency
O=C(OCC(O)CO)c1ccccc1Nc1ccnc2c(C(F)(F)F)cccc12 (stereo unspecified),8.14%,
COC(=O)c1nc(NC(=O)c2ccccc2)n[nH]1,-13.5%,
Cc1cc2nc(C)n(CCCNC(=O)Nc3ccccc3)c2cc1C,-11.2%,
CCS(=O)(=O)c1ncc(N(Cc2ccc(F)cc2)Cc2ccco2)c(C(=O)Nc2cc(C)ccc2C)n1,-15.9%,
O=CNc1cc(-c2ccc(C(=O)N3CCOCC3)cc2)cn2c(-c3ccc(F)cc3)cnc12,-26.1%,
Cc1ccccc1-c1ccc2c(c1)O[C@@H](CN(C)Cc1ccc(C(=O)O)cc1)[C@@H](C)CN([C@H](C)CO)S2(=O)=O,-7.46%,
CCN(CC)c1ccc(/C=N/NC(=O)c2cnccn2)c(O)c1,,7.94 µM (active)
O=C(NCCN1CCOCC1)c1cnn(-c2nccc(-c3cccs3)n2)c1C1CC1,-8.87%,
COC(=O)c1c(C)c(C)nc(N)c1C#N,-3.55%,
COc1ccccc1-c1ccnc(-n2ncc(C(=O)NCCc3ccncc3)c2C)n1,-6.5%,
O=C(O)c1ccccc1/C=N/Nc1ccc(S(=O)(=O)Nc2ccc(Cl)cc2)cc1[N+](=O)[O-],-23.7%,
COC(=O)c1nc(Cl)c(Cl)nc1N,,15.8 µM (active)
COC(=O)/C=C(/C)N,-9.41%,
COc1cnc(-c2ccccn2)nc1Oc1ccc(C(C)(C)C)cc1,,10 µM (active)
COCCSc1nnc(NC(=O)CCS(=O)(=O)Cc2ccccc2)s1,-32.4%,
O=[N+]([O-])c1ccc(C=Nc2ccc(Cl)cc2Cl)s1,,11.2 µM (active)
CC(=O)Nc1cncc(-c2ccccc2CO)n1,-8.75%,
COc1ccc(-n2c(CNC(=O)c3cc(C(F)(F)F)ccc3Cl)nnc2SC)cc1,-11.2%,
COc1ccccc1NC(=O)c1oc2ccccc2c1NC(=O)COc1ccccc1OC,-17.9%,
CC(C(=O)O)c1ccc(C2CCCCC2)c2ccccc12 (stereo unspecified),-15.4%,
COc1cc(-c2cccnc2)cc2c1OCCN(C(=O)Cc1csc(C)n1)C2,-16.2%,
COc1ccc(OCCCn2c(C)nc3cc(C)c(C)cc32)cc1,,28.2 µM (active)
CNN/C(N=Cc1ccc([N+](=O)[O-])s1)=N\S(=O)(=O)c1cc(C)c(Cl)cc1SCc1ccccc1,-34.8%,

SMILES,"activity change, negative = cytotoxicity",Potency
CN[C@@H]1[C@@H](O)[C@@H](O[C@@H]2[C@H](O)[C@H](O[C@H]3OC(CN)=CC[C@H]3N)[C@@H](N)C[C@H]2N)OCC1(C)O (stereo partly specified),-11.6%,
Cc1cccc(CS(=O)(=O)c2ncc(Cl)c(C(=O)Nc3ccc(F)cc3)n2)c1,,31.6 µM (active)
CSc1nnc(NC(=O)c2nc(S(=O)(=O)Cc3ccc(C)cc3)ncc2Cl)s1,,12.6 µM (active)
COc1ccc(C(C#N)=C2C=CC(=NO)c3ccccc32)cc1,-0.613%,
CC1CN(C(=O)c2ccc([N+](=O)[O-])s2)CC(C)O1 (stereo unspecified),-21.9%,
O=C(NC(=O)c1ccccc1)Nc1ccccc1O,-5.19%,
CC(OC(=O)c1ccc([N+](=O)[O-])cc1)C(=O)NCC1CCCCC1 (stereo unspecified),-6.52%,
Cn1c(=O)[nH]c(=O)c2c1nc(N1CCN(C(c3ccccc3)c3ccccc3)CC1)n2CCO,,3.16 µM (active)
N#Cc1ccc(Oc2cc(C(F)(F)F)nc(-c3ccccn3)n2)cc1,-38.9%,
CC1(C)OC[C@@H](COC(=O)CCc2ccc(OC[C@@H](O)CNCCNC(=O)N3CCOCC3)cc2)O1,,inactive
Cc1oc2ccc(O)c(CN3CCCCC3)c2c1C(=O)Nc1cccc(C(F)(F)F)c1,,28.2 µM (active)
CCCOc1ccc(F)cc1-c1cc(C(=O)NCc2ccc(F)cc2)[nH]n1,-12.6%,
Oc1[nH]c2ccccc2c1N=Nc1c(F)c(F)c(F)c(F)c1F,-34.7%,
COCc1cccc(-c2csc(C(O)c3ccc(F)cc3)n2)c1 (stereo unspecified),-24.3%,
COc1cc2[nH]c(C)c(CCN3CCN(c4ccccc4)CC3)c2cc1OC,-20.5%,
Cc1ccc(/C=N/NC(=O)C2=NNC(c3ccccc3)(c3ccccc3)C2)c(O)c1,-18.9%,
NCC[C@H](O)C(=O)N[C@@H]1C[C@H](N)[C@@H](O[C@H]2O[C@H](CN)[C@@H](O)[C@H](O)[C@@H]2O)[C@H](O)[C@@H]1O[C@H]1O[C@H](CO)[C@@H](O)[C@H](N)[C@@H]1O,-2.32% [at 0.575 µM],
CCC1CN(CCNC(=O)c2ccsc2)Cc2cc(OC)ccc2O1 (stereo unspecified),-8.37%,
CN1CCN(c2nc3c(c(=O)[nH]c(=O)n3C)n2Cc2cccc3ccccc23)CC1,-28.2%,
O=[N+]([O-])c1cc(S(=O)(=O)Nc2cccc(Cl)c2)ccc1N=Nc1c(O)[nH]c2ccccc12,,28.2 µM (active)
CCOc1ccc(NC(=O)c2nc(SCC)ncc2Cl)cc1,-16.9%,
COCCN1CCN(C(=O)c2sc3ncnc(NCC4CCCO4)c3c2C)CC1 (stereo unspecified),-15.3%,
